Reference: PubChem BioAssay (NCATS)
Records with an inconclusive call do not appear. Entries that show only a call come without a potency. The source made the active and inactive calls. Calls come from the whole dose curve; as a rule, active = well fitted curve in the direction sought with a large enough effect; inconclusive = small, poorly fitted or top-dose-only effect, or another doubt; inactive = no such curve, though single readings can be large; an effect the other way counts as inactive or inconclusive.

Key:
[1] = target: Cellular tumor antigen p53 (Homo sapiens) (UniProt P04637); assay: Primary qHTS for small molecule compounds that upregulate eGFP-tagged delta133p53alpha (in N-terminal) cells. (AID 2060322); details: NCI-H358 eGFP-delta133p53alpha fluorescence, 24 h; activation: active compounds read high; note: nearly all actives have a fitted effect of over 75% in size; note: potency is the fitted concentration of half-maximal effect;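 for activation: cells pre-induced with doxycycline then dosed without doxycycline; series mostly up to about 56 µM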
Cellular tumor antigen p53 (Homo sapiens), sequence (P04637 whole entry, looked up): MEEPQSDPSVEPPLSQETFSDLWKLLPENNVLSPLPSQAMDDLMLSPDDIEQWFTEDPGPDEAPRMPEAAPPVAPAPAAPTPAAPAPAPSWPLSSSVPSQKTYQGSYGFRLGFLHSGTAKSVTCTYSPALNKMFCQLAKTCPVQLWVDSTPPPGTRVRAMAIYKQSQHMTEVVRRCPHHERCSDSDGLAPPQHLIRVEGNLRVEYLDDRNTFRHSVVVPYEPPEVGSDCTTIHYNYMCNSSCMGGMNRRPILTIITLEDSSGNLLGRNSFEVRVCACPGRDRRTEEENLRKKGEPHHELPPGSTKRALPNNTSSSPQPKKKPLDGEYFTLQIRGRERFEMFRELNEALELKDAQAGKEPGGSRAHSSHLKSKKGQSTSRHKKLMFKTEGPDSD
How it was run: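 NCI-H358 cells pre-induced 24 h with 10 ng/ml doxycycline for eGFP-delta133p53alpha, plated dox-free and exposed 24 h at 37C to titrated compounds. Fixed, Hoechst-stained; gated GFP peak intensity by laser scanning cytometry, normalized to DMSO (0%) and 57.5 uM 5-azacytidine (100%).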

[2] = target: Aldehyde dehydrogenase, mitochondrial (Homo sapiens) (UniProt P05091); assay: qHTS for Inhibitors of the Aldehyde Dehydrogenase Family (ALDH2) Primary screen (AID 2061308); note: nearly all actives have a fitted effect of over 55% in size
[3] = target: Retinaldehyde dehydrogenase 3 (Homo sapiens) (UniProt P47895); assay: qHTS for Inhibitors of the Aldehyde Dehydrogenase Family (ALDH1A3) Primary screen (AID 2061315)

| SMILES | activation [1] | Potency [2] | Potency [3] | Potency [1] | activity change, negative = inhibition [2] | activity change, negative = inhibition [3] |
| --- | --- | --- | --- | --- | --- | --- |
| COc1cc(O)c2c(c1Cl)CC(C)OC2=O (centres undefined) | 7.14% (inactive) | inactive | inactive | – | – | – |
| C[C@@H]1CN(Cc2ccccc2)C[C@H]1c1nc2c(cnn2C2CCOCC2)c(=O)[nH]1 | 18.8% (inactive) | inactive | inactive | – | – | – |
| CC(C)(O)C(=O)N1CCN(c2ccc(C(F)(F)F)c(C3=C(c4c[nH]c5ccccc45)C(=O)NC3=O)c2)CC1 | – | inactive | inactive | 26.9 µM (active) | – | – |
| COC(=O)C(CC1(O)c2ccccc2N2C(=O)C(CC(C)C)NC21)n1cnc2ccccc2c1=O (centres undefined) | -1.53% (inactive) | inactive | inactive | – | – | – |
| CC(C)C[C@H](CC(=O)NO)C(=O)N[C@@H](Cc1ccc2ccccc2c1)C(=O)N[C@@H](C)C(=O)NCCN | -11.7% (inactive) | inactive | inactive | – | – | – |
| CC1(C)SC2C(NC(=O)[C@H](NC(=O)N3CCNC3=O)c3ccccc3)C(=O)N2C1C(=O)O (some centres undefined) | 17% (inactive) | inactive | inactive | – | – | – |
| C=C(C(=O)O[C@H]1C/C(C)=C/CC/C(CO)=C/[C@H]2OC(=O)C(=C)[C@H]12)C(O)CO (some centres undefined) | – | inactive | inactive | 18.6 µM (active) | – | – |
| CC(=O)O[C@@H]1C[C@]2(C)[C@@]3(CCC4[C@@]5(C)CC[C@H](O[C@@H]6O[C@H](C(=O)O)[C@@H](O)[C@H](OC7OC(CO)C(O)C(O)[C@H]7O[C@@H]7O[C@@H](C)[C@H](O)[C@@H](O)[C@H]7O[C@@H]7OC[C@](O)(CO)[C@H]7O)[C@H]6OC6OC(CO)C(O)C(O)C6O)C(C)(C)C5CC[C@]42C)OC[C@@]12CCC(C)(C)CC23 (some centres undefined) | -16% (inactive) | – | – | – | 9.13% [at 11.2 µM] (inactive) | 6.07% [at 11.2 µM] (inactive) |
